From PubChem BioAssay AID1159580 (chemical genetic matrix, 2015)
Where “and” joins values, the source holds several entries; their conditions need not be identical. Equal entries are not always repeated. Out of some 5,500 compounds screened, about 2,000 (36%) were called active. Another 18% or so got no clear call; they are omitted. No stated cut-off is given here; in the data, active means normalized growth mostly below about 0.91 (no sharp cut-off); inconclusive means no clear call, values can overlap the other calls; inactive means mostly above about 0.92. This is one part of the list.

Assay: chemical genetic growth profiling, strain panel (AID 1159580);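 further: tested at 20 µM; growth read once vehicle control cultures reached saturation at 30 °C; 1 = growth at the plate median or of vehicle wells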
Details: S. cerevisiae deletion strains, growth OD

Measured: normalized growth

O=C(/C=C/C=C/c1ccc2c(c1)OCO2)N1CCCCC1
active: locus YAL026C, strain drs2, stronger effect = lower value 0.885 | locus YBR009C, strain hhf1, stronger effect = lower value 0.907 | locus YCL011C, strain gbp2, stronger effect = lower value 0.889 | locus YCL069W, strain vba3, stronger effect = lower value 0.904 | locus YDR137W, strain rgp1, stronger effect = lower value 0.687 | locus YDR195W, strain ref2 1.23 [resistant] | locus YDR318W, strain mcm21, stronger effect = lower value 0.895 | locus YDR392W, strain spt3, stronger effect = lower value 0.599 | locus YDR502C, strain sam2, stronger effect = lower value 0.888 | locus YER015W, strain faa2, stronger effect = lower value 0.922 | locus YER155C, strain BEM2 (second series), stronger effect = lower value 0.696 | locus YGL086W, strain mad1, stronger effect = lower value 0.923 | locus YGL253W, strain hxk2, stronger effect = lower value 0.873 | locus YGR135W, strain pre9, stronger effect = lower value 0.886 | locus YGR229C, strain SMI1, stronger effect = lower value 0.732 | locus YGR252W, strain gcn5, stronger effect = lower value 0.732 | locus YHR142W, strain chs7, stronger effect = lower value 0.857 | locus YJL129C, strain trk1, stronger effect = lower value 0.855 | locus YJL164C, strain tpk1, stronger effect = lower value 0.904
0.779 (active) and 0.987 (inactive): locus YJL095W, strain BCK1, stronger effect = lower value
inactive: locus YAL013W, strain DEP1, stronger effect = lower value 0.962 | locus YAL021C, strain ccr4, stronger effect = lower value 0.965 | locus YAL030W, strain snc1, stronger effect = lower value 0.959 | locus YBL061C, strain skt5, stronger effect = lower value 0.949 | locus YBR021W, strain FUR4, stronger effect = lower value 0.893 | locus YBR023C, strain chs3, stronger effect = lower value 0.92 | locus YBR171W, strain sec66, stronger effect = lower value 0.91 | locus YBR229C, strain ROT2, stronger effect = lower value 0.969 | locus YBR231C, strain swc5, stronger effect = lower value 0.951 | locus YBR279W, strain paf1, stronger effect = lower value 0.952 | locus YCL016C, strain dcc1, stronger effect = lower value 0.915 | locus YCL029C, strain bik1, stronger effect = lower value 0.954 | locus YCL061C, strain MRC1, stronger effect = lower value 0.943 | locus YCR088W, strain abp1, stronger effect = lower value 0.945 | locus YDL005C, strain med2, stronger effect = lower value 0.975 | locus YDL035C, strain GPR1, stronger effect = lower value 0.922 | locus YDL040C, strain nat1, stronger effect = lower value 0.966 | locus YDL074C, strain BRE1, stronger effect = lower value 0.835 | locus YDL101C, strain DUN1, stronger effect = lower value 0.969 | locus YDL134C, strain PPH21, stronger effect = lower value 0.944 | locus YDL185W, strain tfp1, stronger effect = lower value 0.94 | locus YDL192W, strain arf1, stronger effect = lower value 0.939 | locus YDR001C, strain nth1, stronger effect = lower value 0.936 | locus YDR069C, strain doa4, stronger effect = lower value 0.998 | locus YDR101C, strain arx1, stronger effect = lower value 0.931 | locus YDR150W, strain NUM1, stronger effect = lower value 0.986 | locus YDR159W, strain sac3, stronger effect = lower value 0.955 | locus YDR162C, strain NBP2, stronger effect = lower value 0.93 | locus YDR297W, strain sur2, stronger effect = lower value 0.965 | locus YDR334W, strain swr1, stronger effect = lower value 0.968 | locus YDR335W, strain msn5, stronger effect = lower value 0.96 | locus YDR388W, stronger effect = lower value 0.931 | locus YEL003W, strain gim4, stronger effect = lower value 0.94 | locus YEL037C, strain rad23, stronger effect = lower value 0.946 | locus YEL061C, strain CIN8 (second series), stronger effect = lower value 0.969 | locus YEL061C, strain CIN8, stronger effect = lower value 0.971 | locus YER016W, strain bim1, stronger effect = lower value 0.948 | locus YER110C, stronger effect = lower value 0.951 | locus YER111C, strain swi4, stronger effect = lower value 0.986 | locus YER155C, strain BEM2, stronger effect = lower value 0.963 | locus YER167W, strain BCK2, stronger effect = lower value 0.907 | locus YFR010W, strain ubp6, stronger effect = lower value 0.974 | locus YGL078C, strain dbp3, stronger effect = lower value 0.957 | locus YGL167C, strain pmr1, stronger effect = lower value 0.945 | locus YGL173C, strain kem1, stronger effect = lower value 0.926 | locus YGL227W, strain vid30, stronger effect = lower value 0.948 | locus YGL240W, strain doc1, stronger effect = lower value 0.919 | locus YGL248W, strain PDE1, stronger effect = lower value 0.938 | locus YGR078C, strain PAC10, stronger effect = lower value 0.871 | locus YHR013C, strain ard1, stronger effect = lower value 0.951 | locus YHR027C, strain rpn1, stronger effect = lower value 0.959 | locus YHR030C, strain SLT2, stronger effect = lower value 0.939 and 0.975 | locus YHR079C, strain IRE1 (second series), stronger effect = lower value 0.937 | locus YHR079C, strain IRE1, stronger effect = lower value 0.977 | locus YHR094C, strain hxt1, stronger effect = lower value 0.954 | locus YHR129C, strain ARP1, stronger effect = lower value 0.973 | locus YHR200W, strain rpn10, stronger effect = lower value 0.925 | locus YIL066C, strain RNR3, stronger effect = lower value 0.94 | locus YIL073C, strain SPO22, stronger effect = lower value 0.864 | locus YIL125W, strain kgd1, stronger effect = lower value 0.96 | locus YIR030C, strain dcg1, stronger effect = lower value 0.941 | locus YJL092W, strain hpr5, stronger effect = lower value 0.947 | locus YJL095W, strain BCK1 (second series), stronger effect = lower value 0.935 | locus YJL115W, strain asf1, stronger effect = lower value 0.984 | locus YJL134W, strain LCB3, stronger effect = lower value 0.978 | locus YJL154C, strain vps35, stronger effect = lower value 0.96 | locus YJL166W, strain qcr8, stronger effect = lower value 0.93 | locus YJL168C, strain set2, stronger effect = lower value 0.945 | locus YJL187C, strain SWE1 (second series), stronger effect = lower value 0.942 | locus YJL187C, strain SWE1, stronger effect = lower value 0.967 | locus YJR043C, strain POL32, stronger effect = lower value 0.862 | locus YJR066W, strain TOR1, stronger effect = lower value 0.955
